# From PubChem BioAssay (NCATS)
# Values without a mark were called inactive. Results filed as inconclusive are left out. Where a call stands in place of a potency, no number is given. Active and inactive are the calls of the source. Unless noted, calls follow the shape of the dose curve; as a rule, active = well fitted curve in the direction sought with a large enough effect; inconclusive = small, poorly fitted or top-dose-only effect, or another doubt; inactive = no such curve, though single readings can be large; an effect the other way counts as inactive or inconclusive.
# Key:
# [1] = biological target: D(1A) dopamine receptor (Homo sapiens) (UniProt P21728); assay: HTS Assay for Allosteric Agonists of the Human D1 Dopamine Receptor: Primary Screen for Potentiators (AID 488982)
# Chain of D(1A) dopamine receptor (Homo sapiens) (P21728 whole entry, looked up): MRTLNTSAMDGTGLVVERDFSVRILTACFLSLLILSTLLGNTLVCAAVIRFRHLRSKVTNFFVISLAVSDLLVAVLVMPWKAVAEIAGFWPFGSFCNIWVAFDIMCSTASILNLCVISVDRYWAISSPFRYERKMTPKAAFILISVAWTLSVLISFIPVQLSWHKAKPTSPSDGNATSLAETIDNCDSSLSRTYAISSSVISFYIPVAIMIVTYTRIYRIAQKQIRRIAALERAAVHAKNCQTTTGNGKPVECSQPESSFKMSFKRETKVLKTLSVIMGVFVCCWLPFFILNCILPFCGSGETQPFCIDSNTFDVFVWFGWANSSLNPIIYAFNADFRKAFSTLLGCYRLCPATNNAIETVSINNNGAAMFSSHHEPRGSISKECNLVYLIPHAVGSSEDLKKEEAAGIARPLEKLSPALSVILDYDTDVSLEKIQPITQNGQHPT
# Procedure, shortened: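 Calcium flux in an inducible, force-coupled HEK293 Trex D1 line (overnight at 30 C): agonist mode is the 180 s kinetic read after compound; potentiator mode is the following 180 s read after dopamine at EC20.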
# [2] = biological target: D(1A) dopamine receptor (Homo sapiens) (UniProt P21728); assay: HTS Assay for Allosteric Agonists of the Human D1 Dopamine Receptor: Primary Screen for Antagonists (AID 488983);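 also: calcium flux response to an EC80 dopamine challenge measured with no-wash dye; nearly all actives have a fitted effect of over 65% in size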
# Procedure, shortened: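 Calcium-flux read-out in inducible HEK293 T-REx cells expressing D1, dye-loaded 30–90 min at room temperature. Kinetic reads: 180 s after compound (agonist phase), then 180 s after an EC80 dopamine challenge.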
# [3] = Validation screen for small molecules that induce genotoxicity in human embryonic kidney (HEK293T) cells expressing luciferase-tagged ELG1 (AID 493106)
# Procedure, shortened: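 ELG1-luciferase reporter readout (ONE-Glo, 30 min, room temperature) after 16 hr compound treatment at 37 °C of HEK293T cells at 2,000 per well. Rising luminescence flags genotoxic stress.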
# [4] = biological target: Thyrotropin-releasing hormone receptor (Homo sapiens) (UniProt P34981); assay: qHTS for Small Molecule Agonists and Allosteric Enhancers of Human TRH Receptor: Validation Screen for Agonists (AID 493127;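 active = calcium activation more than 3 SD above the typical response in the agonist read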;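 also: intracellular calcium rise by fluo-8 fluorescence before TRH EC20 addition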); settings: TRH receptor agonist cell assay; at 2 µM; hits give high values
# Chain of Thyrotropin-releasing hormone receptor (Homo sapiens) (P34981 whole entry, looked up): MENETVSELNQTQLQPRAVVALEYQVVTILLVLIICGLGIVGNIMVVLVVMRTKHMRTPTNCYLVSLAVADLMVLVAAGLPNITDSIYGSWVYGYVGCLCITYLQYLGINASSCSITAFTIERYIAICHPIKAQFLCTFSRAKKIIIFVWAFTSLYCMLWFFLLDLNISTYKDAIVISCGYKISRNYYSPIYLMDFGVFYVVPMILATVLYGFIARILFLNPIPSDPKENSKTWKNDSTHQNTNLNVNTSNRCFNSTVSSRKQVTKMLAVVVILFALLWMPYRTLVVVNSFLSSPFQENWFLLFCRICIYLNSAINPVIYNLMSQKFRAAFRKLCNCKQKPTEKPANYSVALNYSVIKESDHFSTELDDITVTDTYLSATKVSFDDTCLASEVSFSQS
# Procedure, shortened: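 Compound-evoked intracellular calcium release in fluo-8-loaded TRHR cells, read kinetically on FDSS (Ex 480/Em 530, 1 s/cycle) after 23 nL pintool transfer. Agonist phase preceded 10 nM TRH EC20 addition.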
# [5] = qHTS for Inhibitors of Cell Surface uPA Generation: Validation Assay (AID 493164);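 also: RAW 264.7 macrophage cells exposed to compound for 18 h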
# Procedure, shortened: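 ATP-Lite luminescence read-out: ATP remains high when uPA activity-dependent LF translocation into the cytoplasm is blocked. RAW 264.7 cells, 18 h compound exposure at 37 C; 7-point titration, 2.45 nM to 38.3 uM final.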
# [6] = Validation screen for small molecules that induce DNA re-replication in SW480 colon adenocarcinoma cells (AID 504364)
# Procedure, shortened: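 Image-based DNA content read-out: Hoechst stain 40 min, total nuclear fluorescence intensity (ex 405 nm, em 500-530 nm) after 48 h compound exposure of 250 SW480 cells/well at 37 C, 5% CO2, versus DMSO vehicle.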
# [7] = biological target: Phosphoglycerate kinase, glycosomal (Trypanosoma brucei brucei) (UniProt P07378); assay: qHTS Validation Assay to Find Inhibitors of Phosphoglycerate Kinase (AID 504547); also: potency is read from the fitted curve at half-maximal effect
# Chain of Phosphoglycerate kinase, glycosomal (Trypanosoma brucei brucei) (P07378 whole entry, looked up): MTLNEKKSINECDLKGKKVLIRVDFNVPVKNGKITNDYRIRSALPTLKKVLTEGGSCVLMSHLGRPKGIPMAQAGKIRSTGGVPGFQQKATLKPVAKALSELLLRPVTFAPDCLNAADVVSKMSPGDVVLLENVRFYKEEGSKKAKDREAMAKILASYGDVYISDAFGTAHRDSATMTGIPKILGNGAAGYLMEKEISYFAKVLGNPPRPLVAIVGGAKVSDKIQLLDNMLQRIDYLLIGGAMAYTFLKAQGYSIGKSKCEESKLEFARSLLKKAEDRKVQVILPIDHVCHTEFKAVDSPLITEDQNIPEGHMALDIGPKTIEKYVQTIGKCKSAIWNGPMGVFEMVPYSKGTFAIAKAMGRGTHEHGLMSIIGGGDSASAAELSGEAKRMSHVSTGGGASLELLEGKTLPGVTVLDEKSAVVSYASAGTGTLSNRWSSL
# Procedure, shortened: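 Luminescence end-point (Kinase-Glo Plus, 10 min) after a 60 min room-temperature coupled reaction. GAPDH at 100nM final supplies 1,3-BPG to PGK. Buffer: 100mM TEA pH 7.6, 5mM MgCl2, 0.01% Tween-20. Wells lacking PGK served as controls.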
# [8] = biological target: Ubiquitin carboxyl-terminal hydrolase 1 (Homo sapiens) (UniProt O94782); assay: Inhibitors of USP1/UAF1: Pilot qHTS (AID 504865); also: potency is read from the fitted curve at half-maximal effect; nearly all actives have a fitted effect of over 35% in size
# Chain of Ubiquitin carboxyl-terminal hydrolase 1 (Homo sapiens) (O94782 whole entry, looked up): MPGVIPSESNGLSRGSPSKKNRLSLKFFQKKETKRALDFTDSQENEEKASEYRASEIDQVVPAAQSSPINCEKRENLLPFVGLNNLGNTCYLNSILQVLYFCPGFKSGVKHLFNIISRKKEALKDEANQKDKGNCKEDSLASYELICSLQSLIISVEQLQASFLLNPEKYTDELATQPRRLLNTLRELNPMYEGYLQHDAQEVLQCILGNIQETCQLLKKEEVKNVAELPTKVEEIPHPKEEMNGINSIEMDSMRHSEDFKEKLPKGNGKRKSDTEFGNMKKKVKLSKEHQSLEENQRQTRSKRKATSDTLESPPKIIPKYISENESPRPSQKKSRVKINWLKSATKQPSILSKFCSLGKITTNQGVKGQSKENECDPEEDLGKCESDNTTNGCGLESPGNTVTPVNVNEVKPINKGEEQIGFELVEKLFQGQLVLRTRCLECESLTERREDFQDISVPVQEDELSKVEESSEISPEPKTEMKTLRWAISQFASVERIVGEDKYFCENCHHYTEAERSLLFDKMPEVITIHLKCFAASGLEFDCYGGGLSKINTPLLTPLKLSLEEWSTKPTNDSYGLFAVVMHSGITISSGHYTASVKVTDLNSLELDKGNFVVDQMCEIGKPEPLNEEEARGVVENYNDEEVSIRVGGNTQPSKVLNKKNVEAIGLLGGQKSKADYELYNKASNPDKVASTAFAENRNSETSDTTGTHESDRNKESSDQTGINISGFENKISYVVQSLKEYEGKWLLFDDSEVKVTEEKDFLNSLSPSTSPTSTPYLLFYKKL
# Procedure, shortened: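 Deubiquitinase activity followed as kinetic rhodamine fluorescence release from 150 nM Ub-Rho. 1 nM USP1/UAF1 with compound, after 15 min room-temperature preincubation, in HEPES pH 7.8 buffer containing TCEP, EDTA, BSA and Tween-20.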
# [9] = biological target: Voltage-gated inwardly rectifying potassium channel KCNH2 (Homo sapiens) (UniProt Q12809); assay: qHTS Assay for Small Molecule Inhibitors of the Human hERG Channel Activity (AID 588834);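 also: top concentration of the series differs between compounds; lower thallium flux fluorescence means stronger hERG block; nearly all actives have a fitted effect of over 50% in size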
# Procedure, shortened: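 hERG block measured as reduced thallium-dye (FluxOR) fluorescence after stimulation buffer addition, read over 2 min. Cells were hERG-BacMam-transduced U2OS exposed to compound ~10 min […]; concentration-response fitted with Hill equation for AC50.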
# [10] = biological target: Glucagon-like peptide 1 receptor (Homo sapiens) (UniProt P43220); assay: qHTS of GLP-1 Receptor Agonists: LOPAC Validation (AID 624148);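 also: luminescence from a luciferase reporter switched on by cAMP; higher luminescence signal means agonism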
# Chain of Glucagon-like peptide 1 receptor (Homo sapiens) (P43220 whole entry, looked up): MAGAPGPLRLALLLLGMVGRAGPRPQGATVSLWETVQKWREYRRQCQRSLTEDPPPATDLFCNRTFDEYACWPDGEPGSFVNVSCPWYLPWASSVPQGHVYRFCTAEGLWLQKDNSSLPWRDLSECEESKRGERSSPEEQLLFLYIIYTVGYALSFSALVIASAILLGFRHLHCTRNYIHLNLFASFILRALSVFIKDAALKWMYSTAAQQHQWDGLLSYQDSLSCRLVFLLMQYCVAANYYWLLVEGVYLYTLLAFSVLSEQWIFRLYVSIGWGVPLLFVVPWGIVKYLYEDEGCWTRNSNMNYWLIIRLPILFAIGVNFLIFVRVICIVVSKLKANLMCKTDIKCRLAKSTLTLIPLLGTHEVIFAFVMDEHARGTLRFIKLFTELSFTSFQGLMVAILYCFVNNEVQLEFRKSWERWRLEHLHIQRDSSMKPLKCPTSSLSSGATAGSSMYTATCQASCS
# Procedure, shortened: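 Agonism scored as increased luciferase luminescence driven by cAMP in HEK293 clones carrying GLP-1R. Cells settled 12 hours, received compound for 4-6 hr at 37 deg C, 5% CO2, and were read after 12 min detection reagent at RT.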
# [11] = qHTS of Nrf2 Activators: LOPAC Validation (AID 624149)
# Procedure, shortened: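 Luciferase signal from ARE activation, read with Steady-Glo after 30 min at room temperature. Compounds were pin-transferred onto AREc32_Fluc cells (1000/well, OPTI-MEM/5% FBS, seeded overnight) and left 24 hr at 37 deg C.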
# [12] = HTS Assay for Allosteric Antagonists of the Human D2 Dopamine Receptor: Hit Validation in HTRF (AID 624455);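 also: stable D1 dopamine receptor cell line scored for blocking the D1 response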
# Procedure, shortened: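 Inhibition of the D1-mediated response was measured by HTRF. Cells used were a line stably expressing the D1 dopamine receptor.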
# [13] = qHTS for compounds that reverse cellular toxicity of Amyloid beta (A-beta) peptide in yeast: LOPAC Validation Assay (AID 720559)
# Procedure, shortened: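 Rescue of A-beta toxicity was scored as yeast growth by 600 nm absorbance after 48 hr at 30 C with compound. Normalization used DMSO (negative) and equimolar ferric chloride plus clioquinol (positive).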
# [14] = qHTS for Activators of Parkin Expression: LOPAC Validation Assay (NLuc Reporter) (AID 720572)
# Procedure, shortened: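 Compound effects on Parkin promoter activity were measured as NanoLuc luminescence after 24 h at 37 C. The neuronal reporter line also carried FLuc, which was read first. LOPAC compounds were tested at 7 concentrations, with normalization to DMSO (0%) and positive control (100%).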
# [15] = qHTS for Activators of Parkin Expression: LOPAC Validation Assay (FLuc Reporter) (AID 720573)
# Procedure, shortened: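 FLuc signal from Parkin-promoter coincidence reporter neuronal cells, normalized to DMSO and positive control (100%). Cells (1,500/well) pre-incubated 24 h, then exposed to LOPAC compounds in 7-point dose response for 24 h at 37 C, 5% CO2.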
# [16] = biological target: Hexokinase-4 (Homo sapiens) + Glucokinase regulatory protein (Homo sapiens) (UniProt P35557+Q14397); assay: qHTS assay for inhibitors of recombinant human GCK-GKRP interaction: ADP-Glo assay (AID 743206)
# Chain of Hexokinase-4 (Homo sapiens) + Glucokinase regulatory protein (Homo sapiens) (P35557 whole entry, looked up): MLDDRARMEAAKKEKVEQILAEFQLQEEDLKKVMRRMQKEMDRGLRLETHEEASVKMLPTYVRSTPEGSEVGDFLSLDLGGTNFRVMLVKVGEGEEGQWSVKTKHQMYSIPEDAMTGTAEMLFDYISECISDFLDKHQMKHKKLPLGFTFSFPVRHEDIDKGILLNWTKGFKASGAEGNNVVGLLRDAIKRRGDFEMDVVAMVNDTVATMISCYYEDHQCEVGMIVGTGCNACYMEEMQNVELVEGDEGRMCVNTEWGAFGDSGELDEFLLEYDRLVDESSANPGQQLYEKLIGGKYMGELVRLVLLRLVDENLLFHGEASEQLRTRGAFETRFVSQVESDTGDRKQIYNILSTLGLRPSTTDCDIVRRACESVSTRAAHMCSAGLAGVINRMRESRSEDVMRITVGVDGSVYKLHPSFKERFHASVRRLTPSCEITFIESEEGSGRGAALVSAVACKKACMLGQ
# Chain of Hexokinase-4 (Homo sapiens) + Glucokinase regulatory protein (Homo sapiens) (Q14397 whole entry, looked up): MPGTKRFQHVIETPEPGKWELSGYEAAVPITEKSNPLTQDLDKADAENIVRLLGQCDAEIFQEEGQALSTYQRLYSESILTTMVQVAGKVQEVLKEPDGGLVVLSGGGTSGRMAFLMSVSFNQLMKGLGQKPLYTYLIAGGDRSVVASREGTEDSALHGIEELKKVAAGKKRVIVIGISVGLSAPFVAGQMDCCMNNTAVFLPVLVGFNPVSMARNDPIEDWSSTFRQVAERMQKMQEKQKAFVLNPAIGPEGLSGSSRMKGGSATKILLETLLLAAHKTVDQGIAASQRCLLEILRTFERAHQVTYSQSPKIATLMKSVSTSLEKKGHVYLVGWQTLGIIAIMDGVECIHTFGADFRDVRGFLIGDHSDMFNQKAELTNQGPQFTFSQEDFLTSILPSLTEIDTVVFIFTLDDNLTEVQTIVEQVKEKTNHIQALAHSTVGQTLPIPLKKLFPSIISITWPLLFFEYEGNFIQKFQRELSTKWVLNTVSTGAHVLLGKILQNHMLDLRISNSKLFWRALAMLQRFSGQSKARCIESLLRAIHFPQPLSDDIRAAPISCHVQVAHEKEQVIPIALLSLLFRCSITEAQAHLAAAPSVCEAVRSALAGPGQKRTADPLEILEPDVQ
# Procedure, shortened: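 Pin-transferred compounds meet a 15 nM GST-GCK/15 nM FLAG-GKRP/2 uM S6P mix (dispense concentrations). ATP is then added to 0.4 mM final with 5 mM glucose, and the reaction runs 60 min at room temperature. ADP is quantified luminescently.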
# [17] = qHTS Assay for Identifying Gametocytocidal Compounds (AID 743244);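 also: actives lower the fluorescent signal which means gametocytes are killed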; settings: P. falciparum 3D7 stage III-V gametocytes, alamarBlue, 72 h; max response: hits give low values
# Procedure, shortened: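 3D7 gametocytes, stages III–V, 20,000/well; cpd 72 h, 37 °C/5% CO2; + alamarBlue 24 h; fluor. Ex 525/Em 598.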
# [18] = Natriuretic polypeptide receptor (hNpr1) antagonism - Pilot counterscreen GloSensor control cell line (AID 1347045; calls by dose curve; also: potency is read from the fitted curve at half-maximal effect)
# Procedure, shortened: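 Control counterscreen: luciferase cGMP-biosensor HEK293 cells (no Npr1) received compound for 30 min at room temperature after GloSensor substrate loading. Luminescence was measured before and 20 min after soluble guanylyl cyclase activation by 50 uM nitroprusside.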
# [19] = NS1 protein of Zika virus - qHTS assay to identify small molecule inhibitors in human HEK 293 cells (AID 1347053); also: series mostly up to about 46 µM; nearly all actives have a fitted effect of over 55% in size
# Procedure, shortened: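 Readout was TR-FRET using paired anti-NS1 antibodies after 24 h infection of HEK 293 cells with ZIKV MR766 (MOI = 0.5). Compound preceded virus by 1 h; reduced signal reflects lower NS1 expression.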
# [20] = biological target: Tyrosine-protein phosphatase non-receptor type substrate 1 (Homo sapiens) + Leukocyte surface antigen CD47 (Homo sapiens) (UniProt P78324+Q08722); assay: CD47-SIRPalpha protein protein interaction - LANCE assay qHTS validation (AID 1347057; active = well fitted curve in the direction sought with a large enough effect in the signal ratio, with a control signal flat, not every such curve was filed as active; the % refers to the signal ratio; also: series mostly up to about 38 µM)
# Chain of Tyrosine-protein phosphatase non-receptor type substrate 1 (Homo sapiens) + Leukocyte surface antigen CD47 (Homo sapiens) (P78324 whole entry, looked up, the tested form may be a part): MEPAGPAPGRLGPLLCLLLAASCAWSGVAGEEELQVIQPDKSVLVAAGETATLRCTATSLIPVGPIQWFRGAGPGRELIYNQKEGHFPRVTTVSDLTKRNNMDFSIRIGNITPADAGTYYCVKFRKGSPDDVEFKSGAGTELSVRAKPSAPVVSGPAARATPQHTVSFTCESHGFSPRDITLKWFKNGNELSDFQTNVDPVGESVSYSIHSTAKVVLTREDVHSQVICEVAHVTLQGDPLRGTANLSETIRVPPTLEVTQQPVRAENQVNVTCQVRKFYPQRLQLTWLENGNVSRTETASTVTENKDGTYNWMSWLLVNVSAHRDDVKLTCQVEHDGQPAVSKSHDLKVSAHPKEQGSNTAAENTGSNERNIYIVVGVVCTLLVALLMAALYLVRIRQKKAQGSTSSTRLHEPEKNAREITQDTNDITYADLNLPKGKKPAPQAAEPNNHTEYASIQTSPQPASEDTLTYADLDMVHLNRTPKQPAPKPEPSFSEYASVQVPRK
# Chain of Tyrosine-protein phosphatase non-receptor type substrate 1 (Homo sapiens) + Leukocyte surface antigen CD47 (Homo sapiens) (Q08722 whole entry, looked up, the tested form may be a part): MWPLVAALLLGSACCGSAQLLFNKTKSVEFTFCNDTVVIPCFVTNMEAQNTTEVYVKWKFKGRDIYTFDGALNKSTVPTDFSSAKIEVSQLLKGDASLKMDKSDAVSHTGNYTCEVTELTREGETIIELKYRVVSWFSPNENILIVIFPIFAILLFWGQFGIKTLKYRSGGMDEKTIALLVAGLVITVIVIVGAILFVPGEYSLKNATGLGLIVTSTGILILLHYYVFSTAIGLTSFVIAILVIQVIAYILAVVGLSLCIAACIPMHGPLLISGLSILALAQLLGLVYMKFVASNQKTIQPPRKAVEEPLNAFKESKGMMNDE
# Procedure, shortened: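 Inhibition of soluble CD47/SIRPalpha ectodomain association by titrated compounds, measured as 665/615 nm time-resolved FRET ratio after sequential 30 min room-temperature incubations.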
smiles,measurement,setting,value
Nc1c(S(=O)(=O)O)cc(Nc2ccc(Nc3nc(Cl)nc(Nc4ccc(S(=O)(=O)O)cc4)n3)c(S(=O)(=O)O)c2)c2c1C(=O)c1ccccc1C2=O,outcome,[1],inactive
same,outcome,[2],inactive
same,Potency,[3],inactive
same,activation,[4],1.5%
same,outcome,[5],inactive
same,outcome,[6],inactive
same,Potency,[7],5.36 µM (active)
same,Potency,[8],6.31 µM (active)
same,Potency,[9],inactive
same,outcome,[10],inactive
same,outcome,[11],inactive
same,outcome,[12],inactive
same,outcome,[13],inactive
same,outcome,[14],inactive
same,Potency,[15],inactive
same,outcome,[16],inactive
same,max response,[17],27.3%
same,Potency,[18],9.27 µM (active)
same,outcome,[19],inactive
same,outcome,[20],inactive
